# From PubChem BioAssay AID524 (The Scripps Research Institute Molecular Screening Center, 2006)
# Hit rate of the full screen: of about 65,000 compounds, about 95 (0.1%) were called active. This is one part of a sample in which actives are shown more often than they occur.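 Rule for the calls: active = inhibition above the screen-wide mean inhibition plus 3 SD (cut at about 21% in these data); inactive = the rest.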
# Target: cAMP-dependent protein kinase catalytic subunit alpha (Homo sapiens) (UniProt P17612)
# Assay: inhibitors of human PKA kinase activity, primary screen, biochemical, ATP-depletion luminescence, Kemptide substrate (AID 524)
# Conditions: PKA Kemptide phosphorylation, Kinase-Glo ATP luminescence; at 6 µM; active compounds read high
row,SMILES,inhibition
1,Brc1cccc(-c2nnc3n2CCC3)c1,0.9% (inactive)
2,CCCCCCn1c(SCC(=O)c2ccccc2)nc2c1c(=O)[nH]c(=O)n2C,7.8% (inactive)
3,CCCc1cc(=O)n2[nH]c(SCc3ccccc3)nc2n1,5.4% (inactive)
4,CCn1c(SCC(=O)Nc2cccc(F)c2)nnc1-c1cc2cc(Br)ccc2o1,10.1% (inactive)
5,CCCn1c(SCC(=O)Nc2c(C)cccc2C)nnc1C(C)C,4.9% (inactive)
6,COc1ccc2c(CC(=O)Nc3nnc(C4CC4)s3)coc2c1,10.2% (inactive)
7,CCOC(=O)C1CCN(C(=O)Cn2cc(C#N)c3ccccc32)CC1,4.3% (inactive)
8,C/C(=C\C(=O)c1ccc(Br)cc1)N1CCCCC1,0.7% (inactive)
9,O=S(=O)(c1cccc(S(=O)(=O)N2CCC(n3nnc4ccccc43)CC2)c1)N1CCCCC1,8.1% (inactive)
10,O=C(Nc1nc(-c2ccncc2)cs1)C1COc2ccccc2O1 (centres undefined),103% (active)
11,COc1ccc(CCN=C2SCC(=O)N2C)cc1OC,5.5% (inactive)
12,CCC(C)n1[nH]c(=O)cc1N (centres undefined),-5.4% (inactive)
13,CN(CC(=O)NC1CCCCC1)S(=O)(=O)c1ccc(Br)s1,4% (inactive)
14,Cc1ccc(S(=O)(=O)N2CCOCC2)cc1C(=O)NCc1ccc(F)cc1,8.8% (inactive)
15,CC(=O)Nc1cc2ccc(OC(C)=O)cc2oc1=O,5.7% (inactive)
16,COc1ccc(C)c2sc(=NC(=O)c3ccc(C#N)cc3)n(C)c12,3.2% (inactive)
17,c1ccc(-c2oc3ncnc(N4CCOCC4)c3c2-c2ccccc2)cc1,7.5% (inactive)
18,COc1ccccc1N1CCN(C(=O)c2cn(-c3ccccc3)nc2-c2cccnc2)CC1,-9.3% (inactive)
19,COc1ccc2c(c1)OC(O)(C(F)(F)C(F)F)CC2=O (centres undefined),4.1% (inactive)
20,COc1ccc(OC)c2sc(NC(=O)C3COc4ccccc4O3)nc12 (centres undefined),5.1% (inactive)
21,O=C(COC(=O)c1ccc2c(c1)OCCO2)NCc1ccccc1,5.2% (inactive)
22,O=C1NC(c2cc3c(cc2Cl)OCO3)Oc2ccccc21 (centres undefined),-12.4% (inactive)
23,CC1(C)CC(=O)C(C=NCc2cccnc2)=C(O)C1,7% (inactive)
24,Cn1c(=O)c(C(=O)Nc2ncccn2)c(O)c2ccccc21,-3.8% (inactive)
25,COC(=O)c1nc(NC(=O)c2ccc(Cl)cc2)n[nH]1,5% (inactive)
26,COc1ccccc1CNC(=O)C1CCN(S(C)(=O)=O)CC1,4.6% (inactive)
27,O=C(C1CCN(c2nnc(-n3cccc3)s2)CC1)N1CCc2ccccc2C1,-3.8% (inactive)
28,CCCOc1ccc(-c2nc(N)n[nH]2)cc1,-2.2% (inactive)
29,CCOc1ccccc1Nc1nnc(SCc2ccc(C(=O)OC)o2)s1,4.4% (inactive)
